Most compounds without a hit are left out; they make up all but 7.4% or so of the library.
FLuc counter: qHTS profiling assay for firefly luciferase inhibitor/activator using purifed enzyme and Km concentrations of substrates (counterscreen for miR-21 project). purified FLuc, Km substrates, luminescence inhibition. Luciferin 4-monooxygenase (Photinus pyralis), P08659. Potency, µM (titrated, usually from 57.5 µM), without a hit: at the top dose activity change, negative = inhibition, most hits filed as inhibitors. AID 588342, 2011. hit rate 6.9% among 360,000;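 also: plate controls were vehicle for no effect and reference inhibitor for full effect; nearly all actives have a fitted effect of over 55% in size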
Target sequence (P08659 whole entry, looked up): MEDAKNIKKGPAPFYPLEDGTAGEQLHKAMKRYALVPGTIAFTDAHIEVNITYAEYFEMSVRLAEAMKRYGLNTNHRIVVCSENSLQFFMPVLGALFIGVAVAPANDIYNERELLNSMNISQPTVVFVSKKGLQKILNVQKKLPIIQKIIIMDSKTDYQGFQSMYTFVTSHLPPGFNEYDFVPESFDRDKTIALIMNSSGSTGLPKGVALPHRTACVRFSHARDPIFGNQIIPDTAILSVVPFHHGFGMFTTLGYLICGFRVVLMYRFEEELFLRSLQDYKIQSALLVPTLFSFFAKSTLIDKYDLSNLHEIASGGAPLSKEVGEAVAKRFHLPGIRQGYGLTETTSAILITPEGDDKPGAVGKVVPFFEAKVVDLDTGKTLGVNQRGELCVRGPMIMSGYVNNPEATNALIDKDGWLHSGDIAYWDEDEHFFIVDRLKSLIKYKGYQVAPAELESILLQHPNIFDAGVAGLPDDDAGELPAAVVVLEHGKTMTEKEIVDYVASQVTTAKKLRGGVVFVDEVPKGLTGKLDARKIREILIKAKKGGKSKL
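Purified P. pyralis luciferase, 10 nM final, with Km-level 10 uM D-luciferin and 10 uM ATP in 50 mM Tris acetate pH 7.5, 10 mM Mg acetate, 0.01% Tween-20, 0.05% BSA; 6-point qHTS titration about 60 µM downward; luminescence read.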
NPC1 promoter act: qHTS Assay for NPC1 Promoter Activators; AID 485313, 2010; Huh7 NPC1 promoter luciferase reporter, 24 h; Potency, µM (top dose mostly 9.22 µM), for the others: at the highest dose activation, actives largely listed as activators; hit rate 2.4% among 320,000; also: % of control where 0% means no effect; nearly all actives have a fitted effect of over 60% in size
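In 1536-well qHTS, Huh7 cells harboring an NPC1 promoter–luciferase construct received compound for 24 h; activation was quantified by luminescence following luciferase reagent addition.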
Rab9 promoter act: qHTS Assay for Rab9 Promoter Activators; hit rate 2.8% among 320,000; AID 485297, 2010; Huh7 Rab9 promoter-luciferase reporter, luminescence, 24 h; Potency, µM (top dose mostly 9.22 µM), for inactives: at the highest dose activation, negative = inhibition, most hits filed as activators; also: % of control where 0% means no effect; nearly all actives have a fitted effect of over 60% in size
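Steps: seed 1500 Huh7 Rab9-luc cells per well, rest 2 h at 37 °C; add compound in DMSO; incubate 24 h; add luciferase reagent, 10 min ambient; read luminescence.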
ELG1 genotoxic: qHTS screen for small molecules that induce genotoxicity in human embryonic kidney (HEK293T) cells expressing luciferase-tagged ELG1; Potency, µM (top dose mostly 46 µM), for the others: at the highest dose activity change, positive = activation, actives largely listed as activators; hit rate 1.3% among 330,000; HEK293T ELG1-luciferase reporter, luminescence, 16 h; also: % of control where 0% means no effect; nearly all actives have a fitted effect of over 60% in size
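DMSO vehicle served as control against compound-treated ELG1-luciferase HEK293T cells; exposure lasted 16 hr at 37 °C and 5% CO2, followed by ONE-Glo luminescence detection after 30 min.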
SMN2 splice up: qHTS Assay for Enhancers of SMN2 Splice Variant Expression; hit rate 2.8% among 210,000; AID 1458, 2008; HEK293 SMN2-luciferase splicing reporter, luminescence, 30-36 h; Potency, µM (titrated, usually from 46.1 µM), for the others: top-dose activity change, positive = activation, usual class: activators; also: % of control where 0% means no effect; nearly all actives have a fitted effect of over 55% in size
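qHTS luciferase splicing reporter: luminescence rises when SMN2 exon 7 is included in transfected HEK293 cells. Compound exposure lasted 30-36 h at 37C, with 4.5 mM final sodium butyrate as control, followed by a ONE-Glo read.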
Numbers without * were called inactive; ? = inconclusive; nt = no result given; [ ] = dose if it differs, or a comment. Calls follow the shape of the dose curve; as a rule, active = well fitted curve in the direction sought with a large enough effect; inconclusive = small, poorly fitted or top-dose-only effect, or another doubt; inactive = no such curve, though single readings can be large; an effect the other way counts as inactive or inconclusive. Potency is read from the fitted curve at half-maximal effect.

SMILES	FLuc counter	NPC1 promoter act	Rab9 promoter act	ELG1 genotoxic	SMN2 splice up
Cc1cc(N2CCOCC2)nc2ccc(NC(=O)CCC(=O)N3CCC4(CC3)OCCO4)cc12	15µM*	26%	19%	12%	nt
CC(C)(C)c1ccc(C(=O)NC(=S)Nn2cnnc2)cc1	19µM*	20%	23%	1%	nt
COC1=CC(=O)OC(CCc2ccccc2)C1 (stereo not given)	nt	nt	nt	nt	-4%
CCN(CC)C(=O)c1ccc(NC(=O)c2ccc(N3CCCC3=O)cc2)cc1	?	-1%	-7%	1%	nt
Cc1cc(C)cc(N2C(=O)NC(=O)/C(=C\C=C\c3ccco3)C2=O)c1	?	-11%	-3%	-18%	-4%
Cn1c(=O)c2[nH]cnc2n(C)c1=O.[CH2-][C@H](Cc1cccc2cc(C(=O)O)c(=O)oc12)OC.[Hg].[OH-]	nt	nt	nt	nt	-6%[9.22 µM]
CC1=NN(c2ccccc2)C(=O)C1/C=C1\C(=O)NC(=O)N(c2ccc(C)c(C)c2)C1=O (stereo not given)	15µM*	0%	-4%	-6%	6%
Nc1ccccc1-c1ccccc1	nt	nt	nt	nt	-7%
c1cncc(CNC2=NCCCCC2)c1	5%	-4%	2%	5%	-21%
CC[C@@H]1[C@@H]2Cc3ccc(O)cc3[C@@]1(CC)CCN2C	nt	nt	nt	nt	1%[9.22 µM]
O=c1[nH]c(=O)n(CC2CCCO2)c(O)c1/C=C1\C=Nc2ccccc21 (stereo not given)	17µM*	1%	0%	0%	11%
Cc1cc(C)cc(N2C(=O)NC(=O)/C(=C\c3cc(C)n(C)c3C)C2=O)c1	2%	-1%	-1%	7%	0%
Cc1ccc(N=Nc2cc(C)ccc2N)cc1	0.19µM*	0.5µM*	0.32µM*	0.46µM*	nt
CC(C)(C)C(=O)c1cn(CC(=O)NCc2ccco2)c2ccccc12	?	?	3.2µM*	?	14µM*
CN(C)c1ccc(NC(=O)c2sc3nc4c(cc3c2N)N2CCC4CC2)cc1	-8%	nt	nt	nt	0%
COc1ccc(/C=C2/C(=O)NC(=O)N(c3ccc(C)c(C)c3)C2=O)cc1CN1C(=O)c2ccccc2C1=O	-1%	3%	-3%	7%	11%
O=C(N/N=C/c1c(O)n(C2CCCCC2)c(=S)[nH]c1=O)c1ccccc1O	15µM*	1%	7%	3%[9.26 µM]	nt
CCC(Oc1cc(Cl)ccc1Cl)C(=O)N1CCC2(CC1)OCCO2 (stereo not given)	11µM*	0.89µM*	1.8µM*	?	nt
Cc1ccc(O)cc1C	nt	nt	nt	nt	1%
NS(=O)(=O)c1ccc(-c2ccc([As](=O)(O)O)cc2)cc1	nt	nt	nt	nt	0%[9.22 µM]
COc1ccc(/C=N/N=C(/N)N[N+](=O)[O-])c(OC)c1	?	8%	9%	13%	-5%
O=C(C1CC(c2ccccc2O)=NO1)N1CCC2(CC1)OCCO2 (stereo not given)	11µM*	3.5µM*	?	16µM*	?
CC(=O)n1cc(C=C2C(=O)NC(=O)NC2=O)c2ccccc21	15µM*	-3%	1%	1%[9.26 µM]	nt
COc1cccc(OCc2cc(C(=O)N3C[C@H]4C[C@@H](C3)c3cccc(=O)n3C4)no2)c1	17µM*	3.2µM*	4µM*	18µM*	nt
O=C1c2ccccc2-c2c1nc1c([n+]2[O-])CCCC1	1%	25%	3.5µM*	?	26%
SMILES	FLuc counter	NPC1 promoter act	Rab9 promoter act	ELG1 genotoxic	SMN2 splice up
Cc1cc(C(=O)CS(=O)(=O)c2ccccc2)cc(C)c1OC(=O)N(C)C	6.7µM*	3.2µM*	0.79µM*	3%	10µM*
CC(C)(C)c1ccc(C(=O)Nc2ccc3nc(SCC(=O)N4CCCC4)sc3c2)cc1	7.6µM*	nt	nt	nt	nt
O=P(O)(OP(=O)(O)c1ccccc1)c1ccccc1 (tested in a mixture with another compound)	nt	nt	nt	nt	4%[9.22 µM]
O=C(O)C[O][Sb][O]CC(=O)O	nt	nt	nt	nt	15%[9.22 µM]
N=C1c2ccccc2CN1CC(=O)c1ccccc1	15µM*	6%	?	?	11µM*
Cc1cc(C=C2C(=O)N(C)C(=S)N(C)C2=O)c(C)n1C1CCCC1	2.4µM*	0%	-9%	?	-14%
O=C(O)c1cc[c]([Hg][S]c2ncnc3nc[nH]c23)cc1	nt	nt	nt	nt	-27%[9.22 µM]
N=C1c2ccccc2CN1NC(=O)c1ccccc1	-4%	8%	1%	-1%	?
COc1ccc(C(=O)Nc2nnc(S(=O)(=O)N(CC(C)C)c3ccc(C)cc3)s2)cc1OC	8.5µM*	nt	nt	nt	nt
CC1=NN(c2ccccc2)C(=O)C1/C=C1\C(=O)NC(=O)N(c2cc(C)cc(C)c2)C1=O (stereo not given)	9.5µM*	-3%	-5%	5%	8%
Cc1cc(/C=C2\C(=O)NC(=S)N(C)C2=O)c(C)n1C1CCCCC1	0.48µM*	-2%	-4%	?	1%
OC(c1ccc(Cl)cc1)(c1ccc(Cl)cc1)C(Cl)(Cl)Cl	nt	nt	nt	nt	1%
CCN1C(=O)C(=Cc2cc(C)n(C3CC3)c2C)C(=O)N(CC)C1=S	-2%	-4%	0%	2%	0%
O=C(NNc1c(F)c(F)cc(F)c1F)c1cc2ccccc2oc1=O	?	?	3.2µM*	?	22%
CCN(CC)C(=O)c1ccc(NC(=O)CCCSc2ccccc2)cc1	2%	-3%	-1%	2%	11%
CCOc1ccc(C(=O)Nc2cccc(C(=O)OCc3cc(=O)n4nc(C5CC5)sc4n3)c2)cc1	1.9µM*	nt	nt	nt	nt
O=c1c2ccccc2nc(/C=C/c2ccccc2)n1-c1ccc(O)cc1	-2%	-1%	-1%	-10%	nt
O=S(=O)(Cl)c1ccccc1	nt	nt	nt	nt	3%
CCOc1ccc(-c2cn3c(n2)sc2cc(C(=O)N4CCCC(C)C4)ccc23)cc1 (stereo not given)	4.3µM*	nt	nt	nt	0%
O=C(N/N=C/c1c(O)n(Cc2ccco2)c(=O)[nH]c1=O)c1ccccc1O	15µM*	2%	-1%	0%	nt
COc1ccccc1N=Nc1ccc(N)c(C)c1	15µM*	26%	11%[1.84 µM]	?	nt
Cc1nc2ccccc2cc1C[N+]12CN3CN(CN(C3)C1)C2	nt	nt	nt	nt	-4%[9.22 µM]
CCC12CCN(CCc3ccc([N+](=O)[O-])cc3)CC1Oc1c(O)cccc12 (stereo not given)	2%	nt	nt	nt	nt
c1cncc(CNc2cc(-c3ccc4c(c3)OCO4)ncn2)c1	nt	nt	nt	nt	10µM*
CCN1C(=O)C(=Cc2ccc(C)s2)C(=O)N(CC)C1=S	?	?	18%	?	20µM*
SMILES	FLuc counter	NPC1 promoter act	Rab9 promoter act	ELG1 genotoxic	SMN2 splice up
CCSC(=O)Cl	nt	nt	nt	nt	1%
N/C(=N\N=C/c1ccc(-c2ccc(O)c(C(=O)O)c2)o1)N[N+](=O)[O-]	27µM*	-4%	6%	1%	1%
Cc1ccc(S(=O)ON2CCC(C(=O)O)(c3ccccc3)CC2)cc1 (stereo not given)	nt	nt	nt	nt	-1%[9.22 µM]
O=C(Nc1ccc2c(c1)OCCO2)c1cccn(Cc2ccccc2)c1=O	11µM*	nt	nt	nt	nt
N#Cc1c(/N=C/c2ccc(O)cc2O)sc2c1C1CCN2CC1	6µM*	-4%	4%	8%	-14%[1.84 µM]
COC(=O)C(O)(c1ccc(NC(=O)c2cccs2)cc1)C(F)(F)F (stereo not given)	15µM*	26%	?	17%	nt

Compound activity deposited in PubChem by National Center for Advancing Translational Sciences (NCATS).
